This is an account of results in PubChem BioAssay AID1347075 (National Center for Advancing Translational Sciences (NCATS), 2019).

About 5,500 (1.4%) of roughly 400,000 compounds were called active. Not shown: some 9% with an inconclusive outcome. Calls come from the whole dose curve; as a rule, active = well fitted cell-killing curve with a large enough effect; inconclusive = small, poorly fitted or top-dose-only effect, or effect the other way; inactive = flat fitted curve, though single readings scatter. Many of the other results were omitted from the sample, so actives are more common in it than they were.
% is set by controls: 0 for no effect and ±100 for the full control effect; potency is the fitted concentration of half-maximal effect.

The nature of the experiment: qHTS assay for MDR1-selective chemotherapeutics: Primary screen using the parental adenocarcinoma cell KB-3-1. Note: nearly all actives have a fitted effect of over 60% in size. Particulars: KB-3-1 viability, CellTiter-Glo ATP luminescence, 72 h; series mostly up to 46.1 µM; activity change, negative = cytotoxic: at the top concentration. In short, it runs like this:
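Cytotoxicity measured as CellTiter-Glo luminescence after 72 h at 37 C. Compound titrations were pinned onto drug-naive KB-3-1 parental adenocarcinoma cells grown in DMEM with 10% FBS, and normalized data fitted to concentration-response curves.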
For the compound `COC(=O)c1ccc(NC(=O)c2cc(S(=O)(=O)N3CCC(C)CC3)cn2C)cc1`, the “activity change, negative = cytotoxic” value is -7.89% (inactive). Same read-out and setting: in the case of `CCC(=O)Nc1c(C(=O)N2CCN(c3ccc(F)cc3)CC2)oc2ccccc12` it was -8.2% (inactive). In the case of `CC(C)(C)NC(=O)CSc1nc(-c2ccc(F)cc2)cc(C(F)(F)F)n1`, the “activity change, negative = cytotoxic” value is 4.09% (inactive). As for `COc1ccc(NC(=O)c2ccco2)cc1NC(=O)COc1ccc(C)c(C)c1`, the “activity change, negative = cytotoxic” value was -10.5% (inactive).

Consider `O=C1/C(=C\c2ccc([N+](=O)[O-])cc2)CS(=O)(=O)C/C1=C/c1ccc([N+](=O)[O-])cc1`, for which the Potency was 1.46 µM (active).

As for `CCN(CCCNC(=O)c1c(C)oc2ncn(CC(C)C)c(=O)c12)Cc1ccccc1`, the “activity change, negative = cytotoxic” value was 1.99% (inactive).

As to `CCOc1ccc(CCNC(=O)c2cc3c(=O)n(C)c4ccccc4c3n2C)cc1`, the “activity change, negative = cytotoxic” value was 2.46% (inactive). For the compound `COC(=O)Cc1[nH]n(-c2nc3ccccc3s2)c(=O)c1C(C)=Nc1ccc(OC)cc1`, the Potency was 9.2 µM (active).

Consider `CN(Cc1ccccc1)c1ccc(/C=C/c2ccnc3ccccc23)cc1`, for which the “activity change, negative = cytotoxic” value was -20.7% (inactive). The same measure, in the same setting: the figure for `Cc1ccccc1NC(=O)c1ccc(COc2ccc3c(C)cc(=O)oc3c2)cc1` is 4.61% (inactive). In the case of `CCCc1cc(-c2nc(-c3ccc(C)cc3)cs2)ccn1`, the Potency is 11.6 µM (active). For `CN(C)c1ccc(/C=C/c2sc3ccccc3[n+]2CCCCBr)cc1`, the Potency is 1.3 µM (active). `C=CCn1c(SCc2c(C)noc2C)nc2sc3c(c2c1=O)CCC(C)C3` (stereo not given): the Potency was 4.11 µM (active). As for `CC(C)c1cc(C(=O)N/N=C/C(Br)=C/c2ccccc2)n[nH]1`, the Potency was 10.3 µM (active). As to `N#Cc1ccc(-c2cccs2)nc1SCc1ccc(Br)cc1`, the “activity change, negative = cytotoxic” value is 2.25% (inactive). With `COc1ccc2c(CC(=O)N3CCc4cc(OC)c(OC)cc4C3)coc2c1`, the “activity change, negative = cytotoxic” value was -1.95% (inactive).

On to `O=C(Nc1ccccc1Cl)N1CCC(CN2CCCCC2)CC1`, for which the “activity change, negative = cytotoxic” value is -2.06% (inactive). Regarding `COc1cccc(-c2cc(NC(C)=O)c3ncc(-c4cccc(C(C)=O)c4)n3c2)c1`, the “activity change, negative = cytotoxic” value is 0% (inactive).

`Cc1cc(Cl)ccc1OCC(=O)N(Cc1ccc(N(C)C)cc1)C1CCS(=O)(=O)C1` (stereo not given): the “activity change, negative = cytotoxic” value was -1.52% (inactive).

In the case of `COc1ccc(Cl)cc1NC(=O)CN(C)C(=O)c1cc(-c2cccs2)nn1-c1ccccc1`, the Potency is 20.6 µM (active).

Take `Cc1cc(-c2ccc(C)c(S(=O)(=O)N3c4ccccc4CC3C)c2)on1` (stereo not given): the Potency was 14.6 µM (active). Turning to `CCN(CCCNC(=O)c1cc2c(=O)n(CC)c3ccccc3c2s1)Cc1ccccc1`, the “activity change, negative = cytotoxic” value is -19.2% (inactive). Regarding `Cc1ccc(C)c(Oc2c(C(F)(F)F)oc3c(CN4CCN(C)CC4)c(O)ccc3c2=O)c1`, the “activity change, negative = cytotoxic” value was 7.76% (inactive). Take `NC(=O)Nc1ccc(/C=C/c2ccnc3ccccc23)cc1`: the “activity change, negative = cytotoxic” value was -7.08% (inactive). `Cc1cc(=O)oc2cc(OC(C)C(=O)NCCc3ccc(S(N)(=O)=O)cc3)ccc12` (stereo not given): the “activity change, negative = cytotoxic” value is 9.37% (inactive). As to `N#Cc1ccc[n+](CC(=O)c2ccc(O)c(O)c2)c1`, the “activity change, negative = cytotoxic” value was 24.8% (inactive). The same measure, in the same setting: in the case of `O=C(CN1CCCCCC1)Nc1ccc(S(=O)(=O)N2CCCCC2)cc1` it was -4.68% (inactive); in that of `O=C(Nc1cccc(Cl)c1)c1csnn1`, 1.29% (inactive).

In the case of `CCOc1ccc(CNC(=O)c2cccc(Nc3nc4ccccc4n4nnnc34)c2)cc1OC`, the “activity change, negative = cytotoxic” value was -1.42% (inactive). As for `COc1ccc(CCNC(=O)Nc2ccc3c(c2)c(=O)n(C)n3C)cc1OC`, the “activity change, negative = cytotoxic” value is 0% (inactive). `COc1ccc(C2=Nn3c(nnc3-c3ccccc3OC)SC2)cc1OC1CCCC1`: the Potency was 2.31 µM (active). As for `Cc1ccc(C(=O)Nc2cc3c(cc2N2CCCC2)n(C)c(=O)c(=O)n3C)cc1`, the “activity change, negative = cytotoxic” value is 6.25% (inactive). The same measure, in the same setting: the figure for `COc1ccc(-c2cc(C(=O)Nc3sc4c(c3C(N)=O)CCCC4)no2)cc1` is 15.2% (inactive). On the same count and under the same terms, in the case of `NC(=O)CSc1nc2c(oc3ccccc32)c(=O)n1Cc1ccccc1` it was 1.42% (inactive). For the compound `COc1ccccc1CCNS(=O)(=O)c1cn(C)nc1C`, the “activity change, negative = cytotoxic” value is -4.69% (inactive). As to `Cc1ccc(F)cc1S(=O)(=O)N1CCC(c2nc3ccccc3s2)CC1`, the “activity change, negative = cytotoxic” value was -27.5% (inactive). Take `CSc1ccc(CCNC(=O)c2cc(C)nc3c2c(C)nn3-c2cccc(F)c2)cc1`: the “activity change, negative = cytotoxic” value is 1.14% (inactive). Still for that read-out and setting: in the case of `CCc1ccc(NC(=O)c2cnc3c(-c4ccccc4)c(C)nn3c2C)cc1` it was -2.78% (inactive). On the same count and under the same terms, the figure for `Cc1nnc2n1N=C(c1ccc3c(c1)NC(=O)CO3)CS2` is -55.2% (inactive); for `Cc1ccc2cccc(NC(=O)c3cccc4ccccc34)c2n1` it is 4.73% (inactive). Consider `CSc1nc(Nc2ccc(F)cc2)cc(-c2ccccc2)n1`, for which the “activity change, negative = cytotoxic” value was 5.28% (inactive). On the same count and under the same terms, the figure for `CC(C)c1ccc(NC(=O)c2cc(S(=O)(=O)N3CCc4ccccc4C3)ccc2F)cc1` is 8.41% (inactive). In the case of `COc1ccccc1NS(=O)(=O)c1ccc(C(=O)N2CCN(c3ccccc3O)CC2)cc1`, the “activity change, negative = cytotoxic” value is 1.02% (inactive). For the compound `CC(O)(c1cccc(F)c1)c1nc(-c2ccc3c(c2)OCO3)cs1` (stereo not given), the “activity change, negative = cytotoxic” value was 0% (inactive). In the case of `COC(=O)CC1Oc2ccccc2-n2cc(-c3ccccc3)nc21` (stereo not given), the “activity change, negative = cytotoxic” value was -0.952% (inactive). On the same count and under the same terms, the figure for `COc1ccc(-c2noc(CSc3nc(C)cc(=O)[nH]3)n2)cc1OC` is -19.4% (inactive); for `C/C(=N/NC(=O)CCc1ccccc1)c1ccco1` it is 19.7% (inactive); for `Cc1cc(C)nc(-n2nc(C)cc2NC(=O)c2ccc(F)cc2F)n1` it is -0.123% (inactive). As to `CC(=O)Nc1cnc(-c2ccc(O)cc2C)cn1`, the “activity change, negative = cytotoxic” value was -0.089% (inactive).

For the compound `CCCCC12CN3CC(C)(CN(C1)C3c1ccc(O)c(OC)c1)C2=O` (stereo not given), the “activity change, negative = cytotoxic” value was 0.281% (inactive).

On to `CCOC(=O)c1nc(-c2ccc3c(c2)OCO3)[nH]c1C`, for which the Potency was 13 µM (active).

Regarding `COc1cc(Cl)c(C)cc1Nc1nnc(-n2nc(C)cc2C)c2ccccc12`, the “activity change, negative = cytotoxic” value is 3.44% (inactive).

As for `CCN(CC)C(=O)CSc1nnc(CNc2ccc(F)cc2)n1Cc1ccco1`, the “activity change, negative = cytotoxic” value was -10.8% (inactive). Take `COc1cc2ccccc2cc1C(=O)Nc1cccc(-c2nc3ccccc3o2)c1`: the “activity change, negative = cytotoxic” value is -28.8% (inactive). Turning to `CCCCNC(=O)c1cc(-c2ccc(Cl)c(Cl)c2)on1`, the “activity change, negative = cytotoxic” value is 13.5% (inactive). Take `Cc1cccn2c(=O)c3cc(C(=O)NCCN4CCOCC4)c(=N)n(Cc4cccnc4)c3nc12`: the Potency is 8.2 µM (active). On to `CCc1ccc(OCCCn2c(CCCNC(=O)C3CCCCC3)nc3ccccc32)cc1`, for which the “activity change, negative = cytotoxic” value was 0% (inactive). For `CC(OC(=O)CN1C(=O)c2ccccc2C1=O)C(=O)c1ccccc1` (stereo not given), the “activity change, negative = cytotoxic” value was 7.26% (inactive). For `CN(c1ccccc1)S(=O)(=O)c1cccc(NC(=O)Cc2ccc(Cl)cc2)c1`, the Potency is 23.1 µM (active).

Turning to `Cc1nc2nc(SCC(=O)N(Cc3ccccc3)C(C)C)nn2c(C)c1Cc1ccccc1Cl`, the “activity change, negative = cytotoxic” value was -11.4% (inactive).

In the case of `NC(=O)C1CCN(c2ncc(-c3ccc(Cl)cc3)s2)CC1`, the “activity change, negative = cytotoxic” value is -4.4% (inactive). As to `COc1ccc(CNC(=O)CSc2nc3ccccc3nc2Cc2ccccc2)cc1`, the “activity change, negative = cytotoxic” value was 5.2% (inactive). For `Cn1ccc(=NC=C(C#N)C#N)c2ccccc21`, the “activity change, negative = cytotoxic” value was -7.89% (inactive). For `CNC(=O)c1cccc2nc3ccccc3nc12`, the Potency is 16.4 µM (active). As to `Oc1c(C(c2ccc(F)cc2)N2CCN(Cc3ccccc3)CC2)sc2nc(-c3ccco3)nn12` (stereo not given), the “activity change, negative = cytotoxic” value was 7.25% (inactive).
